Experimental data as given in the supplement of paper PMC9262897, “Low-cost anti-mycobacterial drug discovery using engineered E. coli” (Nature Communications, 2022).
Counter-ions that a name gives are not always drawn. ± gives the standard deviation of the averaged measurements.

Tested on: E. coli TESEC Mtb Alr
Experiment: growth (OD600 after 10 h); higher = more growth (less inhibition)
Settings: arabinose 1000 nM; compound 0.1 mM; raw OD600 reference: median of DMSO wells 0.294, cell-free background 0.041
Description: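 TESEC Mtb Alr E. coli, or the Alr+ wild-type control, in 384-well plates with Prestwick library compounds at 0.1 mM and 1% DMSO, across arabinose induction levels of 1E3 to 1E7 nM. Growth is read as OD600 after 10 h at 37 °C in triplicate biological replicates.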

| SMILES | growth |
| --- | --- |
| CN(C)CCN(Cc1ccc(Cl)cc1)c1ccccn1 [Chloropyramine hydrochloride] | 0.245 ± 0.0086 |
| O=C1NCCN1CCN1CCC(c2cn(-c3ccc(F)cc3)c3ccc(Cl)cc23)CC1 [Sertindole] | 0.04057 ± 0.00035 |
| O=C1NCC2(CCN(CCc3ccccc3)CC2)O1 [Fenspiride hydrochloride] | 0.288 ± 0.013 |
| CC(C)[C@H]1CC[C@H](C(=O)N[C@H](Cc2ccccc2)C(=O)O)CC1 [Nateglinide] | 0.277 ± 0.0054 |
| CCOC(=O)[C@H](CCc1ccccc1)N[C@@H](C)C(=O)N1CCC[C@H]1C(=O)O [Enalapril maleate] | 0.296 ± 0.017 |
| CC1(C)O[C@@H]2[C@@H](CO[C@@]3(COS(N)(=O)=O)OC(C)(C)O[C@@H]23)O1 [Topiramate] | 0.291 ± 0.0074 |
| c1ccc2c(c1)CCCc1cc(NCCN3CCOCC3)nnc1-2 | 0.285 ± 0.013 |
| CC[C@@H]1C(=O)OC[C@@H]1Cc1cncn1C [Pilocarpine nitrate] | 0.247 ± 0.037 |
| Cn1ccnc1S [Methimazole] | 0.32 ± 0.018 |
| NC[C@H]1O[C@H](O[C@H]2[C@H](O)[C@@H](O[C@H]3O[C@H](CO)[C@@H](O)[C@H](N)[C@H]3O)[C@H](N)C[C@@H]2N)[C@H](N)C[C@@H]1O [Tobramycin] | 0.0407 ± 0.00085 |
| O=C1C(CC[S+]([O-])c2ccccc2)C(=O)N(c2ccccc2)N1c1ccccc1 (stereo not given) [Sulfinpyrazone] | 0.244 ± 0.0079 |
| C=C1/C(=C\C=C2/CCC[C@]3(C)[C@@H]([C@H](C)CCCC(C)C)CC[C@@H]23)C[C@@H](O)C[C@@H]1O [Alfacalcidol] | 0.0977 ± 0.004 |
| C[C@H](O)C(=O)Nc1c(I)c(C(=O)NC(CO)CO)c(I)c(C(=O)NC(CO)CO)c1I [Iopamidol] | 0.323 ± 0.014 |
| CCCCNc1cc(C(=O)O)cc(S(N)(=O)=O)c1Oc1ccccc1 [Bumetanide] | 0.261 ± 0.021 |
| CN(C)CCCOc1nn(Cc2ccccc2)c2ccccc12 [Benzydamine hydrochloride] | 0.224 ± 0.012 |
| CCn1nc(C(=O)O)c(=O)c2cc3c(cc21)OCO3 [Cinoxacin] | 0.0736 ± 0.006 |
| CCCCOC(=O)c1ccc(N)cc1 [Butamben] | 0.23 ± 0.018 |
| C#C[C@]1(O)CC[C@H]2[C@@H]3CCC4=CCCC[C@@H]4[C@H]3CC[C@@]21C [Lynestrenol] | 0.297 ± 0.0055 |
| CCc1c2c(nc3ccc(OC(=O)N4CCC(N5CCCCC5)CC4)cc13)-c1cc3c(c(=O)n1C2)COC(=O)[C@]3(O)CC [Irinotecan hydrochloride trihydrate] | 0.32 ± 0.0061 |
| CN(C)CCn1nnnc1SCC1=C(C(=O)O)N2C(=O)[C@@H](NC(=O)Cc3csc(N)n3)[C@H]2SC1 [Cefotiam hydrochloride] | 0.039 ± 0.0012 |

| SMILES | growth |
| --- | --- |
| O=S(=O)(O)c1cc(O)ccc1O [Ethamsylate] | 0.311 ± 0.0039 |
| NNC(=O)c1ccncc1 [Isoniazid] | 0.288 ± 0.006 |
| O=C(O)/C=C/c1ccc(Cn2ccnc2)cc1 [Ozagrel hydrochloride] | 0.268 ± 0.019 |
| NCCC[C@H](N)CC(=O)N[C@H]1CNC(=O)[C@H]([C@H]2C[C@H](O)NC(N)=N2)NC(=O)/C(=C/NC(N)=O)NC(=O)[C@H](CO)NC(=O)[C@H](CO)NC1=O [Viomycin sulfate] | 0.251 ± 0.012 |
| CC1CS(=O)(=O)CCN1/N=C/c1ccc([N+](=O)[O-])o1 (stereo not given) [Nifurtimox] | 0.0539 ± 0.0037 |
| CC(C)C(=O)Nc1ccc([N+](=O)[O-])c(C(F)(F)F)c1 [Flutamide] | 0.189 ± 0.0088 |
| Nc1ccc(S(=O)(=O)Nc2cnc3ccccc3n2)cc1 [Sulfaquinoxaline sodium salt] | 0.266 ± 0.02 |
| Cc1cnc(NC(=O)C2=C(O)c3ccccc3S(=O)(=O)N2C)s1 [Meloxicam] | 0.186 ± 0.0048 |
| CCCc1ncc(C[n+]2ccccc2C)c(N)n1 [Amprolium hydrochloride] | 0.284 ± 0.029 |
| COc1cc(C(=O)OCCCN2CCCN(CCCOC(=O)c3cc(OC)c(OC)c(OC)c3)CC2)cc(OC)c1OC [Dilazep dihydrochloride] | 0.264 ± 0.034 |
| CC(C)(O/N=C(\C(=O)N[C@@H]1C(=O)N2C(C(=O)[O-])=C(C[n+]3ccccc3)CS[C@H]12)c1csc(N)n1)C(=O)O [Ceftazidime pentahydrate] | 0.0435 ± 0.0041 |
| O=C(c1ccc(OCCN2CCCCC2)cc1)c1c(-c2ccc(O)cc2)sc2cc(O)ccc12 [Raloxifene hydrochloride] | 0.0454 ± 0.0038 |
| CS(=O)(=O)c1ccc([C@@H](O)[C@@H](CO)NC(=O)C(Cl)Cl)cc1 [Thiamphenicol] | 0.0511 ± 0.0029 |
| CN(C)CC/C=C1\c2ccccc2CSc2ccccc21 [Dosulepin hydrochloride] | 0.208 ± 0.0074 |
| CCOc1nc2cccc(C(=O)O)c2n1Cc1ccc(-c2ccccc2-c2nnn[nH]2)cc1 [Candesartan] | 0.297 ± 0.0053 |
| CCc1cc(C(N)=S)ccn1 [Ethionamide] | 0.294 ± 0.0077 |
| CN(C)CCCC1(c2ccc(F)cc2)OCc2cc(C#N)ccc21 (stereo not given) [Citalopram Hydrobromide] | 0.272 ± 0.011 |
| Cn1c(=O)c2c(ncn2C)n(C)c1=O [Caffeine] | 0.28 ± 0.0091 |
| COc1ccc(C(=O)NCc2ccc(OCCN(C)C)cc2)cc1OC [Itopride] | 0.298 ± 0.0084 |
| Cn1cnc([N+](=O)[O-])c1Sc1ncnc2[nH]cnc12 [Azathioprine] | 0.0771 ± 0.0059 |
